From PubChem
Lassa entry inh – blocks Lassa virus binding to or entry into cells; Lassa virus pseudotype entry inhibition, cell reporter; actives 1.2% (n = 300,000); AID 540256; Potency, µM (titrated, usually from 37.9 µM), without a hit: at the top dose activity change, negative = inhibition, usual class: inhibitors; calls by dose curve; tested in HEK293 cells; further: potency means the concentration at half of the fitted maximal effect; nearly all actives have a fitted effect of over 50% in size
Pf growth 96h – P. falciparum growth inhibition at 96 hours; P. falciparum luciferase reporter growth, 96 h; Potency, µM (series often up to 28.7 µM), inactives show top-dose activity change, negative = inhibition, most hits filed as inhibitors; actives 6.9% (n = 320,000); AID 504834; further: potency means the concentration at half of the fitted maximal effect
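Delayed-death screen, second-generation endpoint: infected erythrocytes, 2% hematocrit, 0.05% parasitemia final; 96 hours at 37 C, 5% CO2; luciferase detection reagent; luminescence decrease equals reduced growth.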
HCV inhibitor – inhibitors of hepatitis C virus infection; Huh7.5.1 HCVcc-Cre infection, luciferase reporter, 44 h; actives 3.4% (n = 340,000); Potency, µM (doses to about 41.8 µM), for inactives: at the top dose activity change, negative = inhibition, usual class: inhibitors; further: potency means the concentration at half of the fitted maximal effect
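Whole-lifecycle infectious HCVcc-Cre system; cells 1,000/well, compound then virus (~0.5 moi) added 4 h after plating, 44 h culture. Luciferase read 15 sec following 15 min substrate incubation, room temp.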
HCMV antiviral – blocks human cytomegalovirus replication; AID 1259415; activity change, negative = inhibition, % at 57.5 µM; HFF cells, HCMV-luciferase reporter, 72 h; stronger effect = lower value; actives 4.5% (n = 410,000); in the data active means activity change below about -60%; inconclusive means no clear call, values can overlap the other calls; inactive means above about -39%
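After 16 h attachment at 37C, HFF cells received test compound and HCMV-luciferase (1 PFU/cell); reporter luminescence read 72 h later, data normalized against buffer-only and known inhibitor Salinomycin.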
Pf growth 48h – inhibits P. falciparum growth in the first generation, 48 h; P. falciparum luciferase growth in erythrocytes, 48 h; Potency, µM (highest dose often 28.7 µM), for inactives: at the top dose activity change, negative = inhibition, most hits filed as inhibitors; actives 5.9% (n = 310,000); AID 504832; further: potency means the concentration at half of the fitted maximal effect
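Growth was read as firefly luciferase luminescence after a 48 h, 37 C, 5% CO2 exposure of compounds to reporter-bearing P. falciparum cultures (0.1% parasitemia, 2% hematocrit final) in Albumax-supplemented RPMI 1640.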
MARV entry inh – inhibitors of Marburg virus binding or cell entry; Marburg virus pseudotyped entry inhibition, cell reporter; Potency, µM (highest dose often 37.8 µM), inactives show top-dose activity change, negative = inhibition, usual class: inhibitors; actives 1.8% (n = 300,000); AID 540276; calls by dose curve; tested in HEK293 cells; further: potency means the concentration at half of the fitted maximal effect
The depositor's hits bear a star; ? = inconclusive; . = no result shown; [ ] = dose if it differs, or a comment. Most compounds without a hit are left out; they make up all but 14% or so of the library. Unless noted, the call rests on the fitted dose curve; in most records, active means well fitted inhibition curve with a large enough effect; inconclusive means small, poorly fitted or top-dose-only effect, or another doubt; inactive means no such curve, though single readings can be large or run the other way. On the % scale 0 is the no-effect control and ±100 the full control effect.

SMILES	Lassa entry inh	Pf growth 96h	HCV inhibitor	HCMV antiviral	Pf growth 48h	MARV entry inh
O=C(NC(=S)Nc1ccc(N2CCOCC2)cc1)c1ccc2c(c1)OCCO2	?	27%	7.9µM*	-85*	17%	-18%
CCn1nnc2cc(C(=O)Nc3ccc(C)cc3Br)ccc21	?	.	.	20	.	.
CSC(=S)NCc1cccnc1	?	-25%	?	-82*	?	?
C#CCNC(=O)c1cc2cccnc2nc1N	.	.	.	15	.	.
C/C(=N\NC(=O)c1cc2ccccc2cc1O)c1cc2ccccc2o1	-45%	?	?	0	?	?
Cc1nc(NC2=NCN(CCCN3CCOCC3)CN2)nc2c(C)cccc12	?	-6%	7.1µM*	.	2.3µM*	?
Cc1cc(C)cc(N2C(N)=NC(N)=NC2c2cccc(Cl)c2)c1 (stereo not drawn)	?	5%	-9%	-25	1.2µM*	0%[46.1 µM]
COc1ccc(-c2nc3sc(CCNC(=O)C(=O)Nc4cccc(NC(C)=O)c4)c(C)n3n2)cc1	-2%[46.1 µM]	.	.	-32	.	.
COc1ccc(-n2cc(-c3ccc(OC(F)F)cc3)[n+]3c2CCCCC3)cc1	.	?	-23%	-85*	1.7µM*	.
c1ccc(C2CCCN(Cc3nc(CC4CC4)no3)CC2)cc1 (stereo not drawn)	11%	27%	-9%	3	?	?
Cc1ccc(C)c(CS(=O)(=O)c2cn(CC(=O)N3CCC(C)CC3)c3ccccc23)c1	?	5.2µM*	-3%	?	?	-14%
Cc1ccc(OCC(=O)N(Cc2ccc(Cl)cc2)Cc2ccco2)cc1C	3%[46.1 µM]	.	.	0	.	8%[46.1 µM]
CC1Cc2[nH]c(=S)[nH]c(=O)c2C(c2ccc(F)cc2)O1 (stereo not drawn)	.	.	.	-6	.	.
COC(=O)[C@@]12C[C@@H](CC(=O)N3CCCCC3)C(=O)N(CCc3ccc(OC)c(OC)c3)C1=CCC(C)(C)C2	.	.	.	66	.	.
O=C(Nc1nc(-c2ccccc2)cs1)c1ccc(S(=O)(=O)N2CCc3ccccc32)cc1	?	?	10µM*	-77*	?	?
O=C(Nc1ccc(F)cc1)C(c1ccncc1)N1CCN(c2cccc(C(F)(F)F)n2)CC1 (stereo not drawn)	.	.	.	18	.	.
COCCCNC(=O)CSc1nc2cc(C(=O)NCCOC)ccc2c(=O)n1Cc1ccc2c(c1)OCO2	.	?	-4%	-35	?	.
Cc1ccc(Cl)cc1NC(=O)Cn1c(=O)n(C(C)C)c(=O)c2oc3ccccc3c21	-21%[46.1 µM]	.	.	-37	.	.
Cc1csc(SCC(=O)Nc2cc(S(=O)(=O)N3CCOCC3)ccc2N2CCOCC2)n1	.	?	1%	13	?	.
O=C1C(Cc2ccccc2)Nc2ncnc(N3CCc4ccccc4C3)c2N1Cc1ccc(Br)cc1 (stereo not drawn)	.	13µM*	-11%	.	10µM*	.
Cc1ccc(COc2coc(CN3CCN(C(=O)c4ccco4)CC3)cc2=O)cc1	27%	?	-7%	1	12µM*	9%
O=C(NCc1cccc(Cl)c1)C1CCCN(c2ncnc3c2nc2n3CCCCC2)C1 (stereo not drawn)	?	?	?	-67*	?	?
COc1ccc(C(=O)NNC(=O)c2ccc3ccccc3n2)cc1	?	-8%	?	-88*	-29%	?
O=C(NCc1n[nH]c(=S)n1-c1ccc([N+](=O)[O-])cc1)c1ccc(S(=O)(=O)N2CCOCC2)cc1	.	6.6µM*	26%	-35	6%	0%
COc1ccc(C)cc1NS(=O)(=O)c1ccc(NC(=O)CN(c2cc([N+](=O)[O-])ccc2C)S(C)(=O)=O)cc1	?	18%	10µM*	-35	?	3.7µM*
SMILES	Lassa entry inh	Pf growth 96h	HCV inhibitor	HCMV antiviral	Pf growth 48h	MARV entry inh
Cc1cc(C)c2nc(Cl)c(CN(Cc3ccco3)C(=O)Nc3ccccc3C)cc2c1	?	?	?	-63*	12µM*	?
Fc1ccccc1C1CC(c2ccco2)=Nc2ccccc2S1 (stereo not drawn)	.	0%	-17%	12	52%	.
CCCCCCCc1c(C)nc(N2CCOCC2)[nH]c1=O	?	.	12%	0	1.5µM*	2%
CC1CC(C)CN(C(=O)C2CCN(C(=O)Nc3ccccc3)CC2)C1 (stereo not drawn)	4%	-12%	28%	-20	-23%	-25%
CCOC(=O)c1ccc(N2C(=O)c3n[nH]c(C)c3C2c2cccnc2)cc1 (stereo not drawn)	-16%	-18%	-15%	5	-10%	-8%
COc1ccc(OC)c(CN2CCN(C(=O)c3cccc(S(=O)(=O)Nc4ccc(C)cc4)c3)CC2)c1	-4%[46.1 µM]	9.3µM*	10µM*	-6	10µM*	?
Cc1ccc(CN2CCc3nc(SCC(=O)Nc4cccc(C)c4C)[nH]c(=O)c3C2)cc1	?	.	.	6	.	-4%[46.1 µM]
COc1ccc(CNC(=O)C2(C)Cc3c(-c4ccc(N(C)C)cc4)ccnc3O2)cc1OC (stereo not drawn)	.	.	.	2	.	.
CC1(C(=O)NCc2ccc3c(c2)OCO3)CCN1C(=O)C1(c2ccc(Cl)cc2)CC1 (stereo not drawn)	.	.	.	-23	.	.
c1ccc2nc(N3CCCC3)c(N3CCCC3)nc2c1	5%	?	-19%	-7	1%	-2%[46.1 µM]
Cc1ccccc1CCNC(=O)c1ccc2c(c1)nc1n2CCC(C)C1 (stereo not drawn)	?	.	.	117	.	.
COc1ccc(O)c(/C=N/NC(=O)c2ccc(CSc3nc(C)cc(C)n3)cc2)c1	?	?	5.6µM*	-90*	?	?
O=C(CSc1nnc(-c2ccccc2F)o1)N1CCCC1	?	-7%	4%	5	40%	10%[46.1 µM]
CCN(Cc1ccccc1)C(=O)Cn1c(=O)n(-c2ccc(F)c(Cl)c2)c(=O)c2sc3ccccc3c21	4%[46.1 µM]	.	.	-16	.	-7%[46.1 µM]
Nc1nonc1-c1noc(CCCOc2ccc(Cl)cc2Cl)n1	0%	5.2µM*	?	60	-23%	3%
Oc1cccc2ccc[n+](CC(O)Cn3c4ccccc4c4ccccc43)c12 (stereo not drawn)	?	?	22µM*	-21	1µM*	?
COCCCN1CC(=O)N2C(c3ccc(OC)c(OC)c3)c3[nH]c4ccccc4c3C[C@H]2C1=O (stereo partly drawn)	6%[46.1 µM]	?	-2%	3	?	?
O=C(Cc1nc(-c2ccc([N+](=O)[O-])cc2)cs1)Nc1ccccc1	-2%	-5%	-14%	-92*	-15%	4%
CCN(CC)S(=O)(=O)c1cccc(C(=O)N/N=C(\C)c2ccc(O)cc2O)c1	?	?	8.9µM*	-95*	0%	7.9µM*
C/C(=N\NC(=S)NCc1ccccc1)c1ccc(C(C)(C)C)cc1	0.46µM*	?	-21%	17	9.3µM*	?
CC(C)(C)OC(=O)N1CCC(c2c(C(=O)N3CCN(C(=O)c4ccco4)CC3)cnn2-c2ccc(Cl)cc2)CC1	6%[46.1 µM]	.	.	-13	.	.
